In this assay the test system is gramicidin D channels in DC22:1PC lipid vesicles (bilayer-modifying potency). The experiment in a line: initial Tl+ fluorescence quench rate relative to no-drug control (NormRate, gramicidin monomer-dimer shift) (ratio (fold of control)); higher = stronger bilayer-modifying effect (equilibrium shifted toward conducting dimers), active = 1.5 or more. As to conditions: 10 µM; lipid concentration 50 µM; temperature: 25 °C. On the procedure: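 Stopped-flow fluorescence quench assay: ANTS-loaded DC22:1PC large unilamellar vesicles doped with gramicidin D (1:2000), 50 µM lipid, equilibrated 10 min with 10 µM drug (0.1% DMSO), mixed with Tl+ quench buffer at 25°C. Initial quench rate (Tl+ influx) was fitted with a modified stretched exponential and normalised to the no-drug control rate (NormRate); duplicates from two independent LUV preparations (triplicates for 7 drugs).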
`Cc1nc2ccccn2c1C(=O)NCc1ccc(Cl)cc1`: the “initial Tl+ fluorescence quench rate” value is 1.17 (inactive).
Then `Cc1cc(OCC(=O)Nc2ccc(C(C)C)cc2)n(C)c(=O)c1C#N`, with 1.25 (inactive).
For `O=C(NCCN1CCCC1)c1cc(NCCCCN2CCC(F)(F)CC2)nc2ccc(Cl)cc12`, the “initial Tl+ fluorescence quench rate” value was 1.92 (active).
For the compound `COc1ccccc1OCCCCn1c(C2CC2)nc2ccccc21`, the “initial Tl+ fluorescence quench rate” value was 1.18 (inactive).
Then `CC(C)(C)n1nc(Cc2cccc3ccccc23)c2c(N)ncnc21`, with 2.86 (active); and `Cc1cc(Cl)c(S(=O)(=O)N2CCCC2)cc1OCC(=O)NC1CCCCC1`, with 1.19 (inactive); and `CC1(C)Cc2c(c(N3CCOCC3)nc3snc(Br)c23)CO1`, with 1.26 (inactive).
Then `CS(=O)(=O)c1ccccc1C(=O)N(Cc1ccccc1)c1ccccc1`, with 1.09 (inactive); and `N#CCN(CCCCN1CCN(c2ccc(F)cc2)CC1)C(=O)OCc1ccccc1`, with 1.5 (inactive); and `Cc1cc(C(=O)Nc2cnn(Cc3ccc(Cl)cc3Cl)c2)no1`, with 1.1 (inactive).
With `CC(=O)NC[C@H]1CN(c2ccc(-c3ccc(CO)cc3)c(F)c2)C(=O)O1`, the “initial Tl+ fluorescence quench rate” value was 1.22 (inactive).
Then `CCCCCCCCCCCCCCCCOP(=O)([O-])OCC[N+](C)(C)C`, with 2.31 (active); and `CN1CCN(CCCOc2ncc(Nc3ncc(-c4ccc(C(F)(F)F)c(F)c4)nc3C(N)=O)cn2)CC1`, with 3.11 (active).
Then `Cc1ncc(-c2ccnc(Nc3ccc(S(C)(=O)=O)cc3)n2)n1C(C)C`, with 1.03 (inactive).
Then `COc1ccc(Nc2ccccc2NC(=O)c2ccc(O)nc2)cc1`, with 1.03 (inactive); and `CNc1cc(C)nc([C@@H]2CN(C(=O)c3n[nH]c4ccccc34)CCO2)c1`, with 1.11 (inactive).
As to `CC(C)(C)c1cc(C(=O)Nc2cccnc2)cc(C(=O)Nc2cccnc2)c1`, the “initial Tl+ fluorescence quench rate” value is 1.39 (inactive).
Then `COc1ccc(C2=NN(C3CCCCCC3)C(=O)C2(C)C)cc1OCCCCOc1ccc(-c2nn[nH]n2)cc1`, with 9.05 (active); and `Cc1cc(Nc2ccncc2)n2nc(C)c(-c3ccccc3Cl)c2n1`, with 1.03 (inactive).
As to `OCCc1ccc(Nc2nccc(-c3nnc4ccccn34)n2)cc1`, the “initial Tl+ fluorescence quench rate” value was 1.01 (inactive).
Then `CC(C)(C)c1cc(C(=O)N2CCN(c3nccnc3C#N)CC2)n(Cc2ccccc2)n1`, with 1.21 (inactive).
Then `c1ccc(-c2nc(NC3CCCCC3)cc(C3CC3)n2)nc1`, with 1.76 (active).

The values are drawn from the supplement of paper PMC9948646.
